Bioassay records (PubChem BioAssay)
hDAT+cocaine: human DAT dopamine uptake with cocaine, either direction | Q01959 | AID 449768 | LLC-PK1 hDAT cells, [14C]-dopamine uptake with cocaine IC80; actives deviate in either direction | B-score at 10 µM | 110,000 compounds, 1.3% hits;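 active means Z score or B-score, a plate-position-corrected score, falls beyond the plate's 99.7% confidence bounds, in either direction; inactive means both scores lie inside the 99.7% bounds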;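 further: scored against the spread of the other compound wells on the same plate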
Target sequence (Q01959 whole entry, looked up): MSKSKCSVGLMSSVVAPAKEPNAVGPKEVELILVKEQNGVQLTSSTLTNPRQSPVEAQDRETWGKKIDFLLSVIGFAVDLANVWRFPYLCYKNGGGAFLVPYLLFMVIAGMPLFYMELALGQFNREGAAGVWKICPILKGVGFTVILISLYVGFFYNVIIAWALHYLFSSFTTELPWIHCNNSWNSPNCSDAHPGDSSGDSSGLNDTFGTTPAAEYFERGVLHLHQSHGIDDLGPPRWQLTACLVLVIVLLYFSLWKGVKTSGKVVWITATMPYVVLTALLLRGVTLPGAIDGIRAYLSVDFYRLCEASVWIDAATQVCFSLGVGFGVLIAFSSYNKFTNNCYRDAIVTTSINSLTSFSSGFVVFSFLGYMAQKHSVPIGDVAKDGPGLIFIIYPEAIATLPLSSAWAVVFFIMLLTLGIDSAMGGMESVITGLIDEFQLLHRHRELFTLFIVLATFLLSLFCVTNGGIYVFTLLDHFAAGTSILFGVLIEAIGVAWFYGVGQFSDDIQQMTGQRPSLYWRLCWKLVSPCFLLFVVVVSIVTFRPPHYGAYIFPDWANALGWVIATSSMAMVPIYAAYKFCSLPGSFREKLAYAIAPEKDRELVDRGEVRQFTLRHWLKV
WT yeast gro inh: growth inhibition of WT yeast, mitochondrial fusion screen. mitochondrial fusion phenotypic screen, WT strain. inhibition, % at 10 µM. 190,000 compounds, 2.1% hits; in the data active means inhibition above about 58%; tested in S. cerevisiae
HCT116 PTEN-null: growth suppressors of cells with PTEN tumor suppressor deletion. HCT116 PTEN-null viability, CellTiter-Glo, 60 h; hits give low values. 140,000 compounds, 1.2% hits. viability, % at 10 µM;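 active means viability at or below a set limit, 4 SD under the median of all tested compounds, cut at about 3.7% in these data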;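 further: PTEN knockout HCT116 line with beta catenin targeted HCT116 as companion control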
HCT116 bCat-KO: beta-catenin-lacking colon tumor cell growth suppression | HCT116 beta-catenin knockout viability, CellTiter-Glo, 60 h; hits give low values | viability, % at 10 µM | 140,000 compounds, 1.5% hits | AID 818;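 active means viability at or under a set limit, the compound median less 4 SD, cut at about 6% in these data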;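 further: 0% = Hyamine 1622 control at 20 µM and 100% = untreated cell control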
* hit, by the source's call; . = no result shown. Most compounds without a hit are left out; they make up all but 3.6% or so of the library.

SMILES | hDAT+cocaine | WT yeast gro inh | HCT116 PTEN-null | HCT116 bCat-KO
Cc1ccc(Nc2nc(N)c([N+](=O)[O-])c(N3CCOCC3)n2)cc1C | . | -1 | 63 | 72
COCCn1c(=N)c(C(=O)NCCc2ccccc2)cc2c(=O)n3cccc(C)c3nc21 | 0.63 | 12 | . | .
CCN(CC)C(CNS(=O)(=O)c1ccc(Cl)cc1)c1ccccc1 (centres undefined) | . | -3 | . | .
COc1ccc(C2=CC(=O)N(Nc3ccccc3)C2=O)cc1 | . | 41 | . | .
O=C(CC(=O)c1cc(Cl)ccc1O)c1ccccc1 | 0.075 | 62 | 22 | 16
Nc1c(-c2ccc(Cl)cc2)cnn1-c1cccc([N+](=O)[O-])c1 | -3* | 10 | 87 | 81
CCOC(=O)C1(C)NC(c2ccco2)C2C(=O)N(CC)C(=O)C21 (centres undefined) | . | -2 | . | .
Fc1ccc(-c2nc(-c3cccs3)[nH]c2-c2ccc(F)cc2)cc1 | . | 78* | 60 | 65
S=C(NCCSCc1ccc(Cl)c(Cl)c1)Nc1ccccc1 | 0.86 | . | . | .
CC1CCN(S(=O)(=O)c2ccc(N/N=C(/C#N)C(N)=O)cc2)CC1 | -0.077 | 78* | 85 | 90
Clc1cccc(-c2nnc(-c3ccccc3)o2)c1 | -1.4 | 12 | 7 | 2.4*
O=C(NCc1ccccc1)c1cncc(Br)c1 | . | -24 | 109 | 104
O=C1OC(c2ccc(F)cc2)=C/C1=C\c1ccc([N+](=O)[O-])o1 | . | 85* | . | .
Cc1ccccc1-n1c(SC2CCOC2=O)nnc1-c1ccncc1 (centres undefined) | . | -9 | . | .
CC1(C)CC(NC(=O)c2sc3cc(Cl)ccc3c2Cl)CC(C)(C)N1 | . | 16 | . | .
Cc1ccc(NC(=O)c2ccccc2NS(=O)(=O)c2ccc(Cl)s2)cc1S(=O)(=O)N1CCOCC1 | . | 7 | 22 | 20
COc1ccc2cc(C(=O)N/N=C/c3sc4ccccc4c3O)ccc2c1 | . | 1 | 4 | 3.1*
CCCCNC(=O)c1ccc(Cn2c(=S)[nH]c3c([nH]c4ccc(OC)cc43)c2=O)cc1 | . | -17 | 74 | 80
COc1ccc(C)cc1N(C(=O)c1ccc(F)cc1)c1nc2ccccc2s1 | . | 69* | 50 | 54
COc1ccc(C(=O)N/N=C/c2sc3ccccc3c2O)cc1 | . | -8 | 3.5* | 3.3*
CC(C)(C)c1cc(NC(=O)COc2ccc(Br)cc2)n(-c2ccccc2)n1 | 0.29 | 21 | 57 | 61
Cc1nn(-c2ccccc2)c(Cl)c1CN(C(=O)CCl)c1ccc(Cl)cc1 | . | 47 | 0.8* | 0.8*
Cn1c(SCc2cccc3ccccc23)nnc1-c1ccco1 | 2.7* | 8 | 90 | 89
O=C(O)CCOc1ccc2c(c1)OCCO2 | -7.6* | 12 | 93 | 92
COc1ccc(OC)c(NC(=O)CSc2nnc(Cc3cccn3C)n2CCc2ccccc2)c1 | 3* | -10 | 77 | 79
SMILES | hDAT+cocaine | WT yeast gro inh | HCT116 PTEN-null | HCT116 bCat-KO
COc1ccc(-c2nc(-c3ccccc3)[nH]c(=O)c2C#N)cc1 | 0.53 | 80* | 84 | 90
CCc1ccc2[nH]c(=O)c(CN(Cc3nnnn3C3CCCC3)C3CCCCC3)cc2c1 | 0.98 | -2 | 1.6* | 1.8*
CCC(C)(C)NC(=O)CN(Cc1cccs1)C(=O)C(=O)Nc1ccc2c(c1)OCCO2 | -0.058 | -6 | 87 | 89
Cc1ccc(S(=O)(=O)N(CCCO)CC(O)CON=C2c3ccccc3-c3ccccc32)cc1 (centres undefined) | . | 59* | 46 | 55
COc1ccc(-c2c(C)nn3c(-c4ccccc4)cc(C)nc23)cc1 | -0.024 | 18 | . | .
Cc1scc(-c2n[nH]c(=S)n2Cc2ccccc2)c1C | . | 71* | 102 | 97
C#Cc1ccc(C(=O)Nc2ccc(N3CCC(C)CC3)c(C(N)=O)c2)cc1 | . | -8 | . | .
CC(C)n1c2ccccc2c2nnc(SCC(=O)Nc3ccccc3C(=O)O)nc21 | . | 8 | . | .
C=CCC(Nc1ccccc1)C12C=CC(O1)C(C(=O)OC)=C2C(=O)OC (centres undefined) | -0.8 | -16 | 1.9* | 2.3*
OCC1(CCOc2ccccc2)CCN(CC2=Cc3cc(Cl)ccc3OC2)CC1 | . | 90* | . | .
O=C(CSc1ccc(Cl)cc1)N1CCN(c2ncc(C(F)(F)F)cc2Cl)CC1 | 1.3 | 29 | 93 | 84
Cc1ccc(-c2nn(-c3ccccc3)cc2C(=O)OCC(=O)Nc2ncc(Cl)cc2Cl)cc1 | . | 3 | 99 | 83
CCc1ccc(-c2cc(C(=O)N3N=C(C(F)F)CC3(O)C(F)F)c3ccccc3n2)cc1 (centres undefined) | 0.61 | 80* | 3.5* | 7
Cc1cc2ccccc2n2c(SCC(=O)Nc3ccc(S(=O)(=O)N4CCC(C)CC4)cc3)nnc12 | . | 8 | 74 | 77
COc1ccc(/C=C/C(=O)c2cc(F)ccc2OC(=O)c2ccccc2C)cc1OC | . | 6 | 2.1* | 2.2*
CC1CCN(c2nc(CN3CCCCC3)nc3scc(-c4ccccc4)c23)CC1 | . | 68* | 18 | 22
Cc1ccccc1Nc1c(-c2ccccn2)nc2ccccn12 | . | 64* | . | .
COc1ccc(Cl)cc1NC(=O)C(C)N(C)Cc1ccc(C(F)(F)F)cc1 (centres undefined) | . | 29 | 34 | 26
CCn1cc(C(=O)O)c(=O)c2cc(F)c(N3CCN(S(=O)(=O)c4ccc(NC(=O)OC)cc4)CC3)cc21 | . | -2 | 19 | 15
Cc1c(Cl)cccc1NC(=O)c1nc(C)n(-c2cc(OC(C)C)c(Cl)cc2Cl)n1 | 0.041 | 75* | 79 | 85
CCc1ccccc1N1C[C@@]23C=C[C@@H](O2)C(C(=O)OCC(C)C)[C@H]3C1=O (some centres undefined) | 0.55 | 60* | 95 | 103
CCN(CC)c1ccc(C(=S)NC2CCCCC2)cc1 | . | 73* | . | .
COc1cccc(N2CCN(C(=S)Nc3cc(C)cc(C)c3)CC2)c1 | . | 12 | . | .
CN(C)c1ccnc(N(Cc2ccccc2)Cc2ccccc2)c1C#N | 1.2 | 81* | 85 | 74
CCOc1cc(C(=O)N(C)Cc2cc3ccccc3[nH]c2=O)cc(OCC)c1OCC | -0.38 | 78* | 97 | 95
SMILES | hDAT+cocaine | WT yeast gro inh | HCT116 PTEN-null | HCT116 bCat-KO
COc1ccc([N+](=O)[O-])cc1NC(=O)C(C)OC(=O)c1ccccc1C(=O)c1ccc(Cl)cc1 (centres undefined) | . | -4 | 74 | 67
CCOC(=O)C1=C(Cc2ccc(F)cc2)C(=O)c2ccccc2C1=O | -0.026 | 16 | 65 | 69
O=C1CN(C(=O)c2cc([N+](=O)[O-])ccc2Cl)C(c2ccc(F)cc2)c2cc(F)ccc2N1 (centres undefined) | . | 20 | 80 | 78
O=C(O)c1ccc(Cl)c(S(=O)(=O)Nc2cccc(C(=O)Nc3cccc(C(F)(F)F)c3)c2)c1 | . | 6 | . | .
Brc1ccc2nc(-c3cccs3)c(NCC3CCCO3)n2c1 (centres undefined) | . | 48 | . | .
CC1(C(=O)Nc2ccc3ccccc3c2)CC1(Br)Br (centres undefined) | . | 15 | . | .
COc1ccc(C(=O)/C(=C\c2ccco2)N2C=CC=CC2=C(C#N)C#N)cc1 | 0.24 | 8 | 11 | 9
CN1CCN(c2ccc(S(=O)(=O)N3CCCCC3)cc2NC(=O)c2ccc3ccccc3c2)CC1 | . | 12 | 1.4* | 2.3*
CC(C)Cc1nc(N2CCN(C(=O)c3ccccc3)CC2)c(C#N)c2c1CCC2 | 0.068 | 73* | 16 | 11
Cc1cccc(C(=O)CC(=O)c2cc(Cl)ccc2O)c1 | 1.2 | 61* | 10 | 10
Cc1ccc(C)c(NC(=O)C2C(c3ccccc3)C2(Cl)Cl)c1 (centres undefined) | 0.61 | 10 | 73 | 85
CC(Nc1ccc(Br)cn1)c1cc(Cl)ccc1O (centres undefined) | . | 73* | 92 | 94
